Compounds with a hit are over-represented: about 1.8% of the library has one in this group of screens.
p53ts 32C kill: p53ts cell cytotoxicity, permissive temperature | H1299-p53A138V at 32C, ATP luminescence viability, 24 h | Potency, µM (doses to about 46.1 µM), without a hit: at the highest dose activity change, negative = cytotoxicity, actives largely listed as cytotoxic | 0.93% of 130,000 active;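 note: 0% = DMSO and -100% = full killing by reference compound; nearly all actives have a fitted effect of over 55% in size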
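Cells: H1299 p53ts (A138V), 600/well, pre-incubated 16–30 h at 37C. Cpd up to 46 uM, 24 h, 32C. Readout: ATPlite luminescence, 20 min RT. Normalization: DMSO vs tamoxifen 100 uM. AC50 by Hill equation.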
p53ts 39C tox: p53ts cell cytotoxicity, nonpermissive temperature. H1299-p53A138V viability at 39C, ATP luminescence, 24 h. Potency, µM (titrated, usually from 46.1 µM), for the others: top-dose activity change, negative = cell killing, hits mostly cytotoxic. 1.5% of 130,000 active. AID 902; note: % is set by controls: 0 for no effect and ±100 for the full control effect; nearly all actives have a fitted effect of over 55% in size
Imprint erasure: genomic imprint erasure induction; mouse ES Peg3-LacZ reporter, beta-gal luminescence, 40 h; Potency, µM (top dose mostly 60.7 µM), for the others: top-dose activity change, positive = activation, actives largely listed as activators; AID 1948; 0.02% of 110,000 active
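Imprint erasure is scored as LacZ activity from the silenced maternal Peg3 allele in feeder-free female ES cells cultured 40 h with LIF. Luminescence is normalized to in-plate negative controls and fitted to the Hill equation.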
Active calls of the source: *; [ ] = another dose, or the depositor's remark. Calls come from the whole dose curve; as a rule, active = well fitted curve in the direction sought with a large enough effect; inconclusive = small, poorly fitted or top-dose-only effect, or another doubt; inactive = no such curve, though single readings can be large; an effect the other way counts as inactive or inconclusive. Potency is the fitted concentration of half-maximal effect.

Screening CCOc1ccc2nc(NC(=O)Nc3cccs3)sc2c1 returned p53ts 32C kill 15.8µM*, p53ts 39C tox 10µM* and Imprint erasure -56.2%.
COc1cccc2oc(-c3ccc(O)cc3)cc(=O)c12 was read as p53ts 32C kill 6.31µM*, p53ts 39C tox 7.94µM* and Imprint erasure -86.4%.
For O=c1cc(-c2cccc(O)c2)oc2cc(O)ccc12 the results were p53ts 32C kill -14.9%, p53ts 39C tox -22.4% and Imprint erasure -35.6%.
`Cc1c(C(=O)Nc2ccc(C(=O)O)cc2)nnn1-c1ccccc1` gave p53ts 32C kill 10µM*, p53ts 39C tox inconclusive and Imprint erasure -56.5%[10.9 µM].
Cc1ccc(C)c(CN2CCC(CNC(=O)c3cc4ccc5cccnc5c4[nH]3)CC2)c1 was read as p53ts 32C kill -1.5%, p53ts 39C tox -17.4% and Imprint erasure -5.1%[10.9 µM].
`COC(=O)NC(/C(C(=O)OC)=C(\C)NCc1ccccc1)c1cccc(F)c1` (stereo not drawn) gave p53ts 32C kill -6.0%[9.22 µM] and p53ts 39C tox 7.5%[9.22 µM].
`CC1CCN(C(=O)COC(=O)c2n[nH]c3ccccc23)CC1` gave p53ts 32C kill inconclusive, p53ts 39C tox 10µM* and Imprint erasure -42.2%.
`COc1ccc(N2Cc3cccc(C(=O)Nc4ccc(C(C)C)cc4)c3C2=O)cc1` gave p53ts 32C kill 5.01µM*, p53ts 39C tox 3.98µM* and Imprint erasure -12.0%[10.9 µM].
For COC(=O)N1CCC2(CC1)CN(c1ccc(-c3ccccc3)cc1)C2 the results were p53ts 32C kill -15.1% and p53ts 39C tox -14.3%.
`COc1cc2c(=O)n(Cc3ccccc3Cl)c(=O)n(CC(=O)Nc3ccc(C)c(C)c3)c2cc1OC` gave p53ts 32C kill 3.9%, p53ts 39C tox -4.1% and Imprint erasure -5.2%[10.9 µM].
Screening CCOC(=O)c1cccc(NC(=O)CC(c2cc(OC)c(OC)c(OC)c2)N2Cc3ccccc3C2=O)c1 (stereo not drawn) returned p53ts 32C kill 14.2%, p53ts 39C tox -9.3% and Imprint erasure 5.0%[10.9 µM].
Nc1nc(-c2ccc3c(c2)OCCO3)cs1 was read as p53ts 32C kill inconclusive, p53ts 39C tox inconclusive and Imprint erasure -12.8%.
O=C(NCCc1ccc(Cl)cc1)c1ccc2c(c1)nc1n2CCOC1 was read as p53ts 32C kill -11.1%, p53ts 39C tox -23.4% and Imprint erasure 19.8%[10.9 µM].
`Cn1cnc2c(=O)oc3ccc(S(=O)(=O)Nc4ccc(F)cc4)cc3c21` gave p53ts 32C kill -14.9%, p53ts 39C tox 12.6µM* and Imprint erasure 12.8%[10.9 µM].
CCCN(CCC)CCCNC(=O)c1cnn(-c2ccc(F)cc2)c1-n1cccc1 was read as p53ts 32C kill -9.6%, p53ts 39C tox -14.9% and Imprint erasure -14.1%[10.9 µM].
Screening CSc1oc(-c2ccccc2)nc1S(=O)(=O)c1ccc(F)cc1 returned p53ts 32C kill 9.5%, p53ts 39C tox 9.2% and Imprint erasure -17.3%.
For O=C1C(O)=C(O)C(=O)C(O)=C1O the results were p53ts 32C kill 7.9%, p53ts 39C tox -10.8% and Imprint erasure -12.4%.
For COc1ccc(-n2c(=O)c3ccc(C(=O)NCc4ccc(C)cc4)cc3n(CC(=O)Nc3ccc(C)cc3)c2=O)cc1 the results were p53ts 32C kill inconclusive, p53ts 39C tox 5.01µM* and Imprint erasure -14.8%[10.9 µM].
For Fc1ccc(-c2nnc(NC3=NCCCCC3)o2)cc1 the results were p53ts 32C kill 3.98µM*, p53ts 39C tox 3.98µM* and Imprint erasure -92.0%.
Cc1ccccc1Cn1c(=O)n(CCc2ccccc2)c(=O)c2c(C)c(C)sc21 was read as p53ts 32C kill 13.2%, p53ts 39C tox 1.2% and Imprint erasure 3.4%[10.9 µM].
Cc1cccc(NC(=O)Cn2c(=O)n(CCc3ccccc3)c(=O)c3sc4ccccc4c32)c1 was read as p53ts 32C kill -5.4%, p53ts 39C tox -25.1% and Imprint erasure inconclusive.
`O=C(NCC1CCCO1)c1ccc(C(=O)NCC2CCCO2)cc1` (stereo not drawn) gave p53ts 32C kill 0.2%, p53ts 39C tox -3.7% and Imprint erasure -3.2%.
Screening COc1ccc(Nc2nc3c(S(=O)(=O)c4ccccc4)nnn3c3ccc(Cl)cc23)cc1OC returned p53ts 32C kill -3.9%, p53ts 39C tox 0.9% and Imprint erasure -4.8%[10.9 µM].
`O=S(=O)(Nc1cccc(-c2ccc(N3CCCC3)nn2)c1)c1ccc(F)cc1F` gave p53ts 32C kill -17.5%, p53ts 39C tox 38.0% and Imprint erasure -10.6%[10.9 µM].
Screening Oc1ccc(OCc2ccccc2)cc1 returned p53ts 32C kill -10.7%[20.6 µM], p53ts 39C tox -17.6%[20.6 µM] and Imprint erasure -49.6%[16.8 µM].
`COc1ccc(C)cc1NC(=O)Cn1c(=O)oc2cc(S(=O)(=O)N3CCCCCC3)ccc21` gave p53ts 32C kill -9.9%, p53ts 39C tox -6.6% and Imprint erasure -15.1%[10.9 µM].
Screening Cn1c2ccccc2c2c(C(=O)N3CCN(c4cccc(C(F)(F)F)c4)CC3)cn(C3CCCCC3)c(=O)c21 returned p53ts 32C kill 23.0%, p53ts 39C tox 5.6% and Imprint erasure 13.2%[10.9 µM].
`O=C(c1ccc2c(c1)N(Cc1ccccc1)C(=O)c1ccccc1S2(=O)=O)N1CCN(c2ccccc2)CC1` gave p53ts 32C kill -2.8%, p53ts 39C tox -3.9% and Imprint erasure -15.2%[10.9 µM].
`CCOc1ccc(-n2nc3ccc(NC(=O)COc4ccccc4)cc3n2)cc1` gave p53ts 32C kill -7.2%, p53ts 39C tox 9.8% and Imprint erasure -2.6%[10.9 µM].
CC(C)c1ccc(NC(=O)c2csnn2)cc1 was read as p53ts 32C kill 12.6µM*, p53ts 39C tox 15.8µM* and Imprint erasure -51.5%.
`O=C(O)c1cc(-c2ccc(C(F)(F)F)cc2)nc2n[nH]c(-c3ccccc3)c12` gave p53ts 32C kill inconclusive, p53ts 39C tox 10µM* and Imprint erasure -8.2%[10.9 µM].
For COC(=O)c1ccc(C(NC(=O)OCc2ccccc2)/C(=C/[C@@H](C)C(=O)NCc2nc3ccccc3n2C)c2cccnc2)cc1 (stereo partly drawn) the results were p53ts 32C kill 17.8%, p53ts 39C tox -4.0% and Imprint erasure -8.3%.
Screening O=[N+]([O-])c1ccc(O)c(/C=N/Nc2ccccn2)c1 returned p53ts 32C kill -21.6% and p53ts 39C tox 5.62µM*.
`Cc1ccc2oc(-c3ccccc3)c(O)c(=O)c2c1` gave p53ts 32C kill -13.6%, p53ts 39C tox -5.3% and Imprint erasure -6.0%.
For COc1ccc(-c2cnc(SCC(=O)Nc3ccc4c(c3)OCO4)n2Cc2ccco2)cc1 the results were p53ts 32C kill 0.8%, p53ts 39C tox 36.3% and Imprint erasure -22.0%.
Cc1cc(NC(=O)c2ccc3c(c2)OCCO3)no1 was read as p53ts 32C kill 1.58µM*, p53ts 39C tox 2µM* and Imprint erasure -87.6%.
`COc1cc(NS(=O)(=O)c2ccc(NC(=O)c3ccc(C(C)=O)cc3)cc2)nc(OC)n1` gave p53ts 32C kill 3.7%, p53ts 39C tox 7.6% and Imprint erasure 1.8%[10.9 µM].
`CCNC(=O)CC1C(=O)N(c2ccccc2)C(=O)N1Cc1ccc(F)cc1` (stereo not drawn) gave p53ts 32C kill 1.5%, p53ts 39C tox 18.3% and Imprint erasure -9.2%[10.9 µM].
Screening Nc1nc(-c2ccc3c(c2)CCCC3)cs1 returned p53ts 32C kill inconclusive, p53ts 39C tox 12.6µM* and Imprint erasure 7.1%.
COc1ccc(S(=O)(=O)c2c(SC)nn(CC(=O)Nc3ccc(C)c(Cl)c3)c2N)cc1 was read as p53ts 32C kill 24.9%, p53ts 39C tox -1.3% and Imprint erasure -6.0%[10.9 µM].
CC(C)Cn1c(-c2ccccc2Cl)nc2ccccc21 was read as p53ts 32C kill -5.6%, p53ts 39C tox -20.3% and Imprint erasure -13.6%[10.9 µM].

Screening results from PubChem.
